target: AMP-activated protein kinase, AMPK (Homo sapiens) (UniProt P54646+O43741+P54619+Q9UGJ0+Q9Y478+Q13131+Q9UGI9); assay: AMP-dependent Kinase enzyme assay. An in vitro enzyme assay that detects ADP turnover that is directly proportional to AMPK activity. This uses naive AMPK that is activated during the assay with MK-8722; format: functional; parameters: scale not given: direction of the effect not stated beside the values; settings: 30 µM

| Structure (SMILES) | Percent Effect [%] |
| --- | --- |
| CCOc1ccc(C(=O)NC2CCN(c3ncccn3)CC2)cc1C | 0.756 |
| O=C(NCC(O)c1cccc(F)c1)C1CCN(C(=O)C2CCC2)CC1 (stereo not given) | -3.62 |
| Cc1cc(-c2cnc(N3CCCC3)nc2C(C)C)on1 | 16.6 |
| O=C(Nc1ccc2c(c1)C(=O)NC2=O)c1cccs1 | 16.2 |
| O=C(CCn1cncn1)N1CCCC(CO)(CCCc2ccccc2)C1 (stereo not given) | 0.934 |
| Cc1cc(CN2CCN(S(=O)(=O)c3c(C)c(Cl)cc(C)c3Cl)CC2)on1 | -3.43 |
| CCOCCC(=O)NC(c1noc(C)n1)c1ccccc1F (stereo not given) | 1.15 |
| Cc1cc(NC(=O)C2CCN(c3nnc(C)c(C)c3C#N)CC2)no1 | -48.4 |
| Cc1occc1C(=O)Nc1ccc(C(=O)NC[C@H]2CCCN2)cc1 | -9.02 |
| CCCC1COCCN1Cc1ccc(NC(C)=O)cc1 (stereo not given) | -4.72 |
| Cc1cc(CN2CCC(C3CCN(CCc4ccccc4)CC3)C2)[nH]n1 (stereo not given) | -4.05 |
| CC(C)c1cc(NCc2csc(N(C)C)n2)nc(N)n1 | -10.6 |
| Cc1cnc(CCNC(=O)NCCc2ccc(O)cc2)s1 | 38.4 |
| Cc1nc(CN2CCN(S(=O)(=O)N3CCOCC3)CC2)oc1C | -4.75 |
| CCCOc1cc(CNC(=O)Nc2ccccn2)ccn1 | 7.59 |
| CSCC(=O)N1CCN(CC(O)C(C)(C)C)CC1 (stereo not given) | -3.62 |
| Cc1ccc(OCc2occc2C(=O)N2CC[C@H](CO)[C@@H](O)C2)cc1 | 14.2 |
| CNc1ccc(C)cc1C(=O)N1CCCC2(CCNC2)C1 (stereo not given) | 10.4 |
| CC(C)C(C(N)=O)c1cccc(Cl)c1 (stereo not given) | -2.67 |
| CCc1ncc2c(n1)CN(c1cc(NC3CC3)nc(N)n1)C2 | -118 |

From ChEMBL document CHEMBL3988442, “University of Dundee, Small-Polar-MMV Screening Library” (2021)
